These entries were drawn from the full list.
aSyn UTR act = Activators via SNCA 5'UTR binding, MLPCN; 7.1% of 300,000 active; AID 1814; activity score, % (tested at 7.5 µM), hits read low; alpha-synuclein 5'UTR reporter, activators screen; in the data active means activity score below about -60%
Starred values were filed as active, the others as inactive.

SMILES	aSyn UTR act
Fc1cnc(N2CCc3ccccc32)nc1N1CCc2ccccc21	-82*
O=c1[nH]c(/C=C/c2ccccn2)nc2ccccc12	-176*
COc1ccc(N=Cc2c(O)[nH]c3ccccc23)cc1	-144*
Cc1cc(=O)n2nc(-c3ccccc3)sc2n1	-99*
CC(C)(C)c1ccc(SCCc2ccccn2)cc1	-127*
COc1cccc(NC(=O)c2oc3ccccc3c2NC(C)=O)c1	-121*
Cc1cccc(OCC(=O)O/N=C(\N)c2ccccn2)c1	-116*
COc1ccccc1CC(=O)c1ccc(OCc2ccccc2)cc1	-73*
C/C(=N\Nc1ncc(Cl)cc1Cl)c1ccccn1	101
CCn1c(-c2ccc(-c3ccccc3)cc2)c[nH]c1=S	-65*
COCC1CCN(Cc2nc(-c3ccc4c(c3)OCO4)no2)C1 (stereo unspecified)	-114*
O=C(CSc1nc(O)c(Cc2ccccc2)c(=O)[nH]1)c1ccccc1	-63*
Cc1ccc(NC(=O)c2ccc(CSc3nnc(C)s3)cc2)c(C)c1	-68*
C/C(=N\NC(=O)c1c(Br)c(C)nn1C)c1ccc(NC(=O)c2ccoc2C)cc1	-106*
CC(C)(C)c1ccc(C(O)CCCN2CCC(C(O)(c3ccccc3)c3ccccc3)CC2)cc1 (stereo unspecified)	111
COc1ccc(-c2nc3ccccc3s2)cc1NC(C)=O	-127*
Cc1nnc(SCc2nc3ccccc3s2)n1N	-145*
COc1ccc(NC(=O)c2ccco2)c([N+](=O)[O-])c1	-76*
CCNc1nc(N)nc(Oc2ccc(C(=O)OC)cc2)n1	-71*
COc1cc(C(=O)c2cocc2C(=O)c2ccc3c(c2)OCO3)cc(OC)c1OC	67
COC(=O)c1ccc(Oc2cc(C)nc(-n3nc(C)cc3C)n2)cc1	65
CCc1ccn2cc(-c3cc(-c4ccccc4)no3)nc2c1	94
O=C(COc1ccc(C(=O)c2ccccc2)cc1)NCc1ccc(F)cc1	113
O=C(COc1ccc(Br)cc1Br)NC(=O)NC1CCCC1	-237*
CC1CN(S(=O)(=O)c2ccc(C(=O)Nc3nnc(-c4ccc5c(c4)CCCC5)o3)cc2)CC(C)O1 (stereo unspecified)	76
SMILES	aSyn UTR act
CC1CCc2nc(NC(=O)CN3CCOCC3)sc2C1 (stereo unspecified)	-92*
Cc1ccc(O)c(N/C=C/C(=O)c2ccc(F)cc2)c1	-259*
COc1ccc(OCc2cc(C(=O)NCC(C)Oc3cccnc3)no2)c(Cl)c1 (stereo unspecified)	-85*
CC1=CC2=NC(=O)/C(=C\c3cccn3CCOc3ccc(C)c(C)c3)C(=N)N2O1	-95*
C=C(C)CNC(=S)N/N=C(\C)c1ccc(Cl)s1	-70*
CCCC/C=C1\CCc2c([nH]c3ccccc23)C1=O	-75*
CCN1CCN(c2nc3sc4c(c3c3ncnn23)CC(C)CC4)CC1 (stereo unspecified)	-64*
COc1ccc(-c2csc(N3CCSCC3)n2)cc1	-225*
Cc1ccccc1Nc1nc2ccccc2s1	-220*
COc1ccc(NC(=O)/C(C#N)=C\c2cc(C)n(-c3ccc4c(c3)OCO4)c2C)cc1	-107*
CCO[C@@H]1OC(C(=O)NCc2nc3ccccc3[nH]2)=C[C@H](C2CC2)[C@H]1CCCO	-119*
O=C(c1cc(Br)c(Br)s1)N1CCN(c2ccccn2)CC1	-65*
Cc1csc(SCC(=O)Nc2sccc2C(N)=O)n1	-110*
COc1ccccc1N1CCN(C2=Nc3cccc4cccc2c34)CC1	-181*
CN(C)CC/C=C1/c2ccccc2CS(=O)(=O)c2ccccc21	-74*
CNC(=S)N/N=C/c1c(C)nn(-c2ccccc2)c1Cl	-89*
CCN1C(=S)SC(=O)C1=C1C=C(C)N(CCO)C(C)=C1	-165*
COc1ccccc1C(=O)COC(=O)c1ccccc1O	-104*
O=C(CC1=NCCNC(c2ccccc2)C1)c1ccccc1O (stereo unspecified)	-145*
Cc1ccc2nc(=O)c(NNc3ccccc3)cnc2c1	-218*
O=C(Cc1csc(Nc2nc(=S)[nH]c3ccccc23)n1)NCCCN1CCN(c2ccccc2F)CC1	92
CC(C)(C)C(=O)NC(=S)NNC(=O)c1sc2ccccc2c1Cl	89
O=C(Cc1ccc(O)cc1)NC1CCCCCC1	-119*
COc1ccc(O)c(/C=N/N2CCCCC2)c1	-150*
CC1C/C(=C/c2ccccn2)C(=O)/C(=C/c2ccccn2)C1 (stereo unspecified)	89
SMILES	aSyn UTR act
Cc1cccc(C(=O)O/N=C(\N)c2ccccn2)c1	70
CN1CCN(CCCOc2ccc(-c3ccccc3)cc2)CC1	-63*
O=c1c(-c2ccc([N+](=O)[O-])cc2)coc2c(O)c(O)ccc12	-91*
CC(=C/c1ccc(C(C)C)cc1)/C=N/NC(=O)c1ccncc1	-110*
OCCN(CC#CCn1c2ccccc2c2ccccc21)CCO	43
Cc1ccc(C(=O)N2CCN(S(=O)(=O)c3ccccc3[N+](=O)[O-])C2)cc1	-65*
CC(=O)Nc1ccccc1/C=C/c1ccc2c(C)ccc(O)c2n1	-64*
CN1/C(=C/C(=O)c2nc(S(C)(=O)=O)ncc2Cl)C(C)(C)c2ccccc21	57
Cc1ccc2[nH]c3c(NCCCN4CCCC4=O)ncnc3c2c1	-77*
Cc1ccc(-c2cc(-c3cccc(F)c3)n[nH]2)c(O)c1	-154*
Fc1ccc(CO/N=C2\CCCc3nonc32)cc1	-91*
CCOc1ccc2nc(NC(=O)CSc3ccccc3)sc2c1	-69*
COc1ccc(/C=C2\CCCC(C(=O)C(F)(F)F)=C2O)cc1OC	-69*
O=C(NCCN1CCOCC1)c1cc(-c2ccccc2)on1	-130*
COc1ccc(CC(=O)N(C)Cc2ccc(Cl)cc2)cc1S(=O)(=O)N1CCOCC1	-115*
CCc1ccc(N(C(=O)c2csnn2)C(C(=O)NC(C)(C)CC)c2ccccn2)cc1 (stereo unspecified)	-69*
COc1ccc(NC(=O)C/C(C)=N/NC(=O)c2cccs2)c([N+](=O)[O-])c1	-111*
Cc1ccc(Sc2c(CO)c(-c3ccccc3)nn2C)cc1	-86*
CCOc1cccc2sc(N(CCCN(C)C)C(=O)c3ccc(S(=O)(=O)N4CCc5ccccc5C4)cc3)nc12	58
Fc1ccc(-n2nnc(-c3ccnc4ccccc34)n2)cc1	-154*
CSc1nnc(NC(=O)CCc2ccccc2)s1	-65*
O=C(NC1CCCCCCC1)c1cc(F)c(F)cc1Cl	-81*
CCC(C)(C)n1nnnc1C(c1ccc2ncccc2c1)N1CCN(c2nc3ccccc3s2)CC1 (stereo unspecified)	54
CN(C)c1ccc(C(=O)N=c2sccn2C)cc1[N+](=O)[O-]	-117*
CCOC(=O)c1sc(=NC(=O)c2ccc(C)c(C)c2)n(C)c1C	-283*
SMILES	aSyn UTR act
COc1c(C)cccc1C(=O)Nc1ccc(N2CCOCC2)c(Cl)c1	-173*
Cc1ccc(-c2nc3ccccc3s2)cc1NC(=S)NC(=O)c1ccccc1	-116*
Cc1ccc(C(=O)CSc2nccn2-c2ccccc2)cc1	-95*
CCc1cc2c(=O)c(-c3cscn3)coc2cc1O	-139*
COc1ccc(-c2csc(NCc3ccco3)n2)cc1C	-195*
COc1ccc(C(=O)/C=C/C(=O)N(CC(=O)NC2CCCCC2)CC2CCCO2)c(O)c1 (stereo unspecified)	73
COC(=O)c1ccc(NC(=O)Cn2nnc3ccccc32)cc1	-174*
O=c1oc2ccccc2cc1-c1cn2cccnc2n1	-65*
O=C(CSc1nnc(-c2ccc(O)cc2)o1)Nc1ccc2c(c1)OCCO2	-83*
C/C(=N\NC(=S)Nc1ccccc1)C1Cc2ccccc2C(=O)O1 (stereo unspecified)	-154*
c1ccc(CCn2nnc3ccccc32)cc1	-138*
O=C(Cn1cnc2ccccc2c1=O)c1ccccc1	-80*
Oc1oc(-c2ccccc2)nc1C=NCc1ccccc1	-133*
Cc1ccc(C(=O)NCC(=O)Nc2cc(C)ccn2)cc1	-66*

Compound activity from PubChem.
